Rows were chosen to be rich in hits. Some 1.8% of all compounds tested hit in one or more screens of this group.
DENV2 CPE rescue – protects cells from dengue virus 2 cytopathic effect | DENV2-infected cells, cytopathic effect rescue, plate reader | CPE inhibition, % at 9.99 µM | AID 651640 | actives 1.7% (n = 350,000); in the data active means CPE inhibition above about 20%, passing the limit was not always enough; inconclusive means no clear call, values can overlap the other calls; tested in BHK-21 cells;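 further: 0% = median of neutral control wells and 100% = median of positive control wells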
PDI inh – blocks human protein disulfide isomerase activity; P07237; PDI insulin aggregation turbidity, A650, 90 min; inhibition, % at 10 µM; actives 0.052% (n = 350,000);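 active means mean inhibition across replicates of 30% or more, whatever share of single replicates reach that level; inconclusive means mean inhibition below 30% while every single replicate reaches 30%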
ERp5 inh – ERp5 (human) disulfide isomerase inhibition | inhibition, % at 9.99 µM | AID 651711 | Q15084 | actives 0.05% (n = 350,000) | ERp5 insulin aggregation, absorbance 650 nm, 90 min;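 active means mean replicate inhibition above about 25%, with every replicate also reaching it, limit read from the data, passing the limit was not always enough; inconclusive means only one of those two criteria met; inactive means neither criterion met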
Target sequence (Q15084 whole entry, looked up): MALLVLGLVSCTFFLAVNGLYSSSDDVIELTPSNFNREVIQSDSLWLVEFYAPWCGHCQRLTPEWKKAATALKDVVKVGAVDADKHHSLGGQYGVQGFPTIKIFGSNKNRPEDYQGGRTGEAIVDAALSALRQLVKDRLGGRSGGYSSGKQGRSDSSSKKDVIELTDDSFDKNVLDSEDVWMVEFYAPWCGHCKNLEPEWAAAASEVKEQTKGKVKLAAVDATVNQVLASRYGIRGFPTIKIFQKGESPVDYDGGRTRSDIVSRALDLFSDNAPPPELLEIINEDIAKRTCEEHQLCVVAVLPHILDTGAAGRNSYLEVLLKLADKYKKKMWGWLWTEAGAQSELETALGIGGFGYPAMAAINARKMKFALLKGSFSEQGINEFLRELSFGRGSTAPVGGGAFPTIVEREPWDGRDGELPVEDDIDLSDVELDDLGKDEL
MLL AF4-AF9 inh – MLL-AF4/AF9 protein interaction inhibition; P42568; AlphaScreen, biotin-AF4 peptide binding to FLAG-AF9; inhibition, % at 10 µM; actives 0.47% (n = 350,000); AID 651704;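 active means every replicate reaching a set inhibition limit, whatever the replicate mean, cut at about 25% in these data; inconclusive means mean inhibition reaches that limit but some replicates miss it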;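 further: 0% = plate neutral control median and 100% = total signal loss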
ERAP1 inh – ERAP1 (human) enzyme inhibition; inhibition, % at 10.7 µM; Q9NZ08; actives 0.15% (n = 340,000); recombinant ERAP1, Leu-AMC fluorescence, 60 min; AID 652197;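 active means mean replicate inhibition of at least 30%, or all replicates individually reaching that 30% level; inactive means mean below 30% and not every replicate reaching it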;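 further: 0% = neutral control wells and 100% = L-leucinethiol positive control wells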
The depositor's hits bear a star; ? = inconclusive; nt = no result shown.

SMILES | DENV2 CPE rescue | PDI inh | ERp5 inh | MLL AF4-AF9 inh | ERAP1 inh
CCCNC(=O)N1C[C@@H]2[C@H](c3ccccc31)[C@H](CO)N2C(=O)c1ccncc1 | 25* | nt | 0 | -1 | -1
CCCN1C[C@H](C)[C@H](OC)CN(C)C(=O)c2ccc(NC(=O)c3cccc(F)c3)cc2OC[C@H]1C | 5 | nt | -6 | 39* | 5
CC(=O)/C(C#N)=C1\NC(=O)C(Cc2cc(Cl)ccc2Cl)S1 (configuration not stated) | 57* | -4 | 6 | -5 | nt
CCCCCCN1C[C@@H](O)[C@H](n2cc(-c3ccc(F)cc3)nn2)C[C@@H]1c1ccc(C)cc1 | 72* | -6 | -3 | -2 | 1
COc1ccccc1C#Cc1ccc2c(c1)[C@@H]1[C@@H](CCN1C(=O)c1ccccc1)[C@H](CO)N2 | 45* | nt | -3 | -2 | 0
C/C(=N\Nc1ccc([N+](=O)[O-])cc1[N+](=O)[O-])C(C)C(C)C (configuration not stated) | 0 | -2 | -2 | 26* | 2
Cc1noc(C)c1NC(=O)N1C[C@@H](O)COC[C@@H]2O[C@@H](CC(=O)NCC3CCCCC3)CC[C@H]21 | 2 | nt | -1 | -1 | 2
C[C@@H]1CN([C@@H](C)CO)C(=O)c2cc(NC(=O)CCC(F)(F)F)ccc2O[C@@H]1CN(C)C(=O)Nc1ccc2c(c1)OCO2 | 31* | nt | 1 | 0 | 4
CO[C@@H]1CN(C)C(=O)c2ccc(NC(=O)c3ccccc3F)cc2OC[C@H](C)N(CC2CCOCC2)C[C@H]1C | 2 | nt | 2 | -1 | -6
COc1ccc(S(=O)(=O)N2CC[C@H]3[C@H](CO)Nc4ccc(C#Cc5ccccc5OC)cc4[C@H]32)cc1 | -8 | nt | 1 | 1 | 1
O=C(C[C@H]1CC[C@@H]2[C@H](COC[C@H](O)CN2S(=O)(=O)c2ccc(Cl)cc2)O1)NCCN1CCCC1 | 6 | nt | 1 | -11 | 1
Cc1noc(C)c1NC(=O)N(C)C[C@@H]1Oc2ccc(NC(=O)NC3CCCCC3)cc2CC(=O)N([C@@H](C)CO)C[C@H]1C | 24* | nt | 0 | -1 | 0
COc1ccc2c3c([nH]c2c1)[C@@H](CO)N(C(=O)C1CCC1)CC31CN(Cc2cccc(F)c2)C1 | 2 | nt | -5 | 13 | 7
C[C@@H]1CCCCO[C@@H](CN(C)S(C)(=O)=O)[C@@H](C)CN([C@H](C)CO)C(=O)c2cc(NC(=O)c3ccncc3)ccc2O1 | 0 | nt | 3 | -19 | -2
COc1cccc(S(=O)(=O)N(C)C[C@@H]2OCc3ccccc3-c3ccccc3C(=O)N([C@H](C)CO)C[C@H]2C)c1 | -2 | nt | -2 | 15 | -2
CCNC(=O)[C@@H]1[C@@H](CO)[C@@H]2Cn3c(ccc(-c4ccccc4F)c3=O)[C@H]1N2CC1CC1 | 12 | nt | nt | 0 | -3
CCCNC(=O)[C@@H]1c2ccccc2C(=O)N(Cc2ccccc2OC)[C@H]1c1ccc(CO)cc1 | 34* | nt | 0 | 0 | 0
COc1ccccc1-c1cnc2c(c1)C(=O)N([C@@H](C)CO)C[C@@H](C)[C@H](CN(C)Cc1ccc(C(=O)O)cc1)O2 | -10 | nt | -2 | -12 | -3
C[C@@H]1CCCCO[C@H](CN(C)C(=O)NC2CCCCC2)[C@@H](C)CN([C@@H](C)CO)C(=O)c2cc(NC(=O)c3ccccc3)ccc2O1 | 13 | nt | nt | nt | nt
Cc1ccc(S(=O)(=O)N(C)C[C@H]2OCCCC[C@@H](C)Oc3ccc(NS(=O)(=O)c4cn(C)cn4)cc3C(=O)N([C@H](C)CO)C[C@H]2C)cc1 | nt | nt | 3 | 0 | 7
COc1cccc(/C=C2\SC(=S)N(CCCC(=O)N3CCCCC3)C2=O)c1 | 27* | -1 | -19 | 1 | 0
CN1[C@@H]2Cn3c(ccc(-c4ccccc4)c3=O)[C@H]1[C@@H](C(=O)NCC1CC1)[C@@H]2CO | 5 | nt | -6 | 0 | 0
O=C(Cc1ccc(S(=O)(=O)N2CCOCC2)s1)NCC(=O)Nc1ccccc1Br | 126* | 9 | 0 | 0 | -1
Cc1ccc(S(N)(=O)=O)cc1 | 52* | nt | -2 | nt | 0
O=C(C1CCCC1)N1C[C@@H]2[C@H](c3ccccc31)[C@@H](CO)N2C(=O)Cc1ccccn1 | 34* | nt | -3 | -1 | 2
SMILES | DENV2 CPE rescue | PDI inh | ERp5 inh | MLL AF4-AF9 inh | ERAP1 inh
CCO[C@H]1OC(C(=O)O)=C[C@@H](c2coc3ccccc3c2=O)[C@@H]1CCCO | -12 | 0 | 1 | 1 | -3
CCC(=O)N1CC[C@H]2[C@H](CO)Nc3ccc(-c4ccc(OC)cc4)cc3[C@H]21 | -16 | nt | nt | nt | nt
COCC#Cc1ccc2c(c1)O[C@@H](CN(C)Cc1ccncc1)[C@@H](C)CN([C@@H](C)CO)S2(=O)=O | 22* | nt | 0 | 0 | -2
COc1cccc(-c2ocnc2C(=O)Nc2ccc(N3CCOCC3)cc2N2CCOCC2)c1 | -8 | 5 | 4 | 35* | 1
CN1C(=O)c2cc(NC(=O)c3cccc(F)c3)ccc2OC[C@H]2O[C@@H](CC(=O)N3CCc4ccccc4C3)CC[C@H]21 | 31* | nt | 6 | 0 | 1
C[C@@H]1CN([C@H](C)CO)S(=O)(=O)c2ccc(C3=CCCC3)cc2O[C@H]1CN(C)C(=O)Cc1ccncc1 | -5 | nt | 2 | -1 | 0
C/C=C/c1ccc([C@H]2[C@@H](CN(C)C(=O)CC)N(C(=O)NC(C)C)[C@H]2CO)cc1 | 27* | nt | 1 | -3 | 2
CC[n+]1c(C)n(C)c2cc(S(=O)(=O)N(C)C)ccc21 | -3 | -1 | -12 | -15 | 51*
Cc1ccc(S(=O)(=O)N2CCN(C(=O)COC(=O)Cc3ccc(Cl)cc3)CC2)c(C)c1 | 25* | 9 | 5 | -2 | -4
CN1C(=O)c2cc(NC(=O)c3cnccn3)ccc2OC[C@H]2O[C@H](CC(=O)O)CC[C@H]21 | -5 | nt | -5 | -1 | 0
CCOC(=O)C1=C(CS(=O)(=O)c2ccc(C)cc2)NC(=O)NC1c1cc(OC)c(O)c(OC)c1 (configuration not stated) | 37* | 5 | -3 | -4 | 2
C[C@@H]1CN([C@H](C)CO)C(=O)c2cc(-c3ccc(F)cc3)cnc2O[C@H]1CN(C)S(C)(=O)=O | 5 | nt | -1 | 0 | 3
CN(C)C(=O)C[C@H]1C[C@H]2c3cc(NC(=O)C4CCOCC4)ccc3O[C@H]2[C@H](CO)O1 | 6 | nt | 1 | -3 | 0
C[C@H]1CN([C@@H](C)CO)C(=O)Cc2cc(NC(=O)NC3CCCCC3)ccc2O[C@@H]1CN(C)Cc1ccc(Cl)c(Cl)c1 | 19 | nt | 5 | -4 | 3
C[C@@H]1CN([C@@H](C)CO)C(=O)c2cc(NC(=O)Cc3cn(C)c4ccccc34)ccc2O[C@H]1CN(C)S(=O)(=O)c1ccc(F)cc1 | 16 | nt | -16 | 0 | -1
O=C(OCC(=O)N1CCOCC1)c1cc(=O)[nH]c2ccccc12 | 28* | 4 | 4 | -1 | 2
COc1ccc(-c2ccc3n(c2=O)C[C@H]2[C@H](CO)[C@@H](C(=O)Nc4ccccc4)[C@@H]3N2C)cc1 | 8 | nt | -1 | 0 | 0
Cc1ccc(S(=O)(=O)Nc2ccc3c(c2)CC(=O)N([C@@H](C)CO)C[C@@H](C)[C@H](CN(C)Cc2ccncc2)O3)cc1 | 37* | nt | 0 | 1 | 2
CCc1c(C)c2ccc(O)c(CN3CCCC3)c2oc1=O | 2 | -2 | 2 | -1 | 10
O=C1CN(S(=O)(=O)Cc2ccccc2)C[C@@H]2[C@@H](c3ccc(C#Cc4ccc(F)cc4)cc3)[C@H](CO)N12 | -5 | nt | 3 | -2 | -3
C[C@@H]1CN([C@@H](C)CO)S(=O)(=O)c2ccc(C#CCN(C)C)cc2O[C@@H]1CN(C)Cc1ccccc1F | 45* | nt | 4 | 7 | 1

Source: PubChem BioAssay (Broad Institute)
